Among all 76,000 compounds or so, about 1,200 (1.6%) were called active. Another 4% or so got no clear call; they are omitted. For the sample, actives were picked, then their nearest neighbours and some compounds at random. A number with no mark means an inactive call. Calls follow the shape of the full dose curve.
% is scaled to controls: 0 for no effect and ±100 for the full control effect; potency is read from the fitted curve at half-maximal effect.

Chain of Atrial natriuretic peptide receptor 1 (Homo sapiens) (P16066 whole entry, looked up): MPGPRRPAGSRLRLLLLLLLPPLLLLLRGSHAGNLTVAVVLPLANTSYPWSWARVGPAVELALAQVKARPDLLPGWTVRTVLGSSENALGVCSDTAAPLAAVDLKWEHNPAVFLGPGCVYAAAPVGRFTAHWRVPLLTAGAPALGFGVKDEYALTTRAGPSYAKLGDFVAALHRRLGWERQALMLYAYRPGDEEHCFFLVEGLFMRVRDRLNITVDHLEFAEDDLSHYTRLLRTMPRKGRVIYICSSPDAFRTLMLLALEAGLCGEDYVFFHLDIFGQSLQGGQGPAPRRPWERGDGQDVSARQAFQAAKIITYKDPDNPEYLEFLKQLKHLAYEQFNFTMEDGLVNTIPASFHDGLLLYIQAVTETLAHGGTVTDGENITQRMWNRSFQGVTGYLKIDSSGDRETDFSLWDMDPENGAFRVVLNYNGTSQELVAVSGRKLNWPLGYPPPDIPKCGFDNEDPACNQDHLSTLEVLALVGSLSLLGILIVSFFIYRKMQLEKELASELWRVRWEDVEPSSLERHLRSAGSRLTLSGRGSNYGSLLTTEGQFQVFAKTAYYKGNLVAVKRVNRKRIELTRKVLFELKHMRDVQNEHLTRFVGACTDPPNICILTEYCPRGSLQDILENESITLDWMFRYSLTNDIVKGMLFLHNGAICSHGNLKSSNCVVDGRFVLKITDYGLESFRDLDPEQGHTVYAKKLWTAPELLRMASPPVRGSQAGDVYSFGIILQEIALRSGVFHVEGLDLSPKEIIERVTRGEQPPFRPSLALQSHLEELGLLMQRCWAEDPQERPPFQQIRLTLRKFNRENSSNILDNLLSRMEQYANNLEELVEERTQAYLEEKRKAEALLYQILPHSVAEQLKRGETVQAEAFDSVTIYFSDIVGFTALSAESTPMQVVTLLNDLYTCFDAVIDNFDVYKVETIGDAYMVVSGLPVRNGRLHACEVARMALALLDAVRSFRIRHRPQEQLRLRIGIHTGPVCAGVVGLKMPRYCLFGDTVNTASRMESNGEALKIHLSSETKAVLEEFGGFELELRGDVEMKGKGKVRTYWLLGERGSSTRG

This test concerns the target Atrial natriuretic peptide receptor 1 (Homo sapiens) (UniProt P16066). The test is described as follows: Natriuretic polypeptide receptor (hNpr1) antagonism - Primary qHTS. Also: nearly all actives have a fitted effect of over 60% in size. Particulars: HEK293 hNpr1 GloSensor cGMP, ANP-stimulated luminescence; series mostly up to 46.3 µM; activity change, negative = inhibition: at the top concentration. The text has this:
Pruritus or itch, is an irritating skin sensation that creates a need to scratch, and ranges from mildly unpleasant and passing to acute and persistent sensations. […] Conventional treatments include topical anti-inflammatory agents, anti-histamines, and emollients, which are aimed at managing the itchy sensation and not the underlying disease. The treatment of pruritus remains a diagnostic and therapeutic challenge. Neurotransmission in the spinal cord from primary pruriceptors to second order neurons is a necessary step that eventually results in the sensation of itch. At this synapse, primary pruriceptors use the neuropeptide natriuretic polypeptide B (NppB) to activate its cognate receptor Natriuretic polypeptide receptor 1 (Npr1) on second order neurons. Inhibition of this step is a new potential strategy to inhibit acute and chronic itch. In order to identify small molecular compounds that can inhibit the Npr1 receptor we developed a high-throughput assay to probe inhibition of the receptor guanylate cyclase Npr1. The assay was designed taking advantage of Promega's GloSensor[TM] technology (Fan, F. et al. 2008). It involves the expression of a cyclic guanosine monophosphate (cGMP) biosensor, comprised of a firefly luciferase variant that was coupled to the cGMP binding domain of human phosphodiesterase 5A, and loading of cells with a cell-permeable luciferase substrate to monitor cGMP production by Npr1 in real time in live cells. In detail, we generated human embryonic kidney 293 cells stably expressing the human Npr1 and the cGMP GloSensor[TM] pGS-40F. Stimulating these cells with the Npr1 agonists human NppA or NppB, luciferase-induced light production could be detected in a dose-dependent manner. We also generated HEK293 cells stably expressing human Npr2 and pGS-40F and cells only expressing pGS-40F to conduct secondary counter screens. In these cells, NppC or sodium nitroprusside were used to stimulate Npr2 or soluble guanylate cyclase which is endogenously expressed in HEK293 cells, respectively. REFERENCE F. Fan, B. F. Binkowski, B. L. Butler, P. F. Stecha, M. K. Lewis, K. V. Wood, Novel genetically encoded biosensors using firefly luciferase. ACS Chem. Biol., 2008, 3: 346-351 .
PROTOCOL TABLES (as described by Inglese J, Shamu CE and Guy RK. 2007) SEQUENCE No. (e.g., 1, 2, 3, etc.); […] (e.g., Cells, Incubation, Reagent, etc.); VALUE and DESCRIPTION. GLOSENSOR PROTOCOL 1. Cells. Seed 1500 HEK293 cGMP-sensor cells expressing hNpr1 per well in 4uL into Greiner 1536-well white/solid bottom high base, tissue culture-treated plates. 2. Incubation. Incubate plated cells at 37C in 5% CO2, 95% RH overnight. 3. Reagent. Add 1uL per well GloSensor reagent from Promega (2% final concentration) or CO2 independent media vehicle control to respective columns of Greiner 1536-well plates. 4. Incubation. Incubate plated cells at room temperature for 2 h, protect from light. 5. Compounds. Library compounds and A-71915 control added at 23 nL per well, transferred by Pin Tool. 6. Incubation. Incubate plated cells for 30 min. at room temperature, protect from light. 7. Detector. GloSensor baseline pre-read luminescence measured using CCD-based camera (Viewlux). 8. Compound. Add 1uL of hNppA peptide to 0.1 nM final concentration to stimulate hNpr1 or CO2 independent media as vehicle control. 9. Incubation. Incubate treated cells at room temperature for 20 min., protect from light. 10. Detector. GloSensor post-hNppA luminescence measured using CCD-based camera (Viewlux). NOTES (numbers refer to Sequence numbers above) 1. HEK293 cells expressing hNpr1 and GIP/pGS-40F grown to 85-95% confluence (48-72 h) in T175 culture flasks (CO2 independent media supplemented with 10% FBS, 1% Pen/Strep antibiotics and 1 ug/mL puromycin). Trypsinize and harvest cells from T175 culture flasks and filter through 40 um cell strainer. Cells counted with Invitrogen Countess (30,000,000 - 50,000,000 cells/flask). […]
For orientation: Quantitative high-throughput screening tests each substance at several concentrations.
As for `COc1ccc(Cl)cc1-c1ccc2c(c1)C(=O)N1CCN(C(C)=O)C[C@@H]1C(=O)N2`, the “activity change, negative = inhibition” value was -0.72% [at 70.6 µM].

Consider `Cc1c(Cl)c(C(=O)N2C[C@@H](CN3CCCN(C)CC3)[C@@H](CO)C2)nn1C`, for which the “activity change, negative = inhibition” value was 2.36%.

As to `CC(C)CCNC(=O)CCN(CC(C)C)C(=O)c1ccoc1`, the “activity change, negative = inhibition” value was -1.04%.

Consider `O=C(NC(C(=O)N1CCCCC1)C1CCN(C(=O)c2ccc(Cl)cc2)CC1)c1ccccc1` (centres undefined), for which the “activity change, negative = inhibition” value is -7.36%.

Consider `Cc1cnc(CC2CCN(C(=O)c3cccc4[nH]ccc34)CC2)n1CC1CC1`, for which the “activity change, negative = inhibition” value was -1.32%.

Consider `Cc1ccc(OCc2nc(C3CCN(C(=O)CCc4nc5ccc(Cl)cc5[nH]4)CC3)no2)cc1`, for which the Potency is 11.2 µM (active).

In the case of `O=C(C1CC1)N1CCC2(CC1)C(=O)NCN2Cc1ccc(Cl)cc1`, the “activity change, negative = inhibition” value was 6.52%.

In the case of `CC(C)CCN1CCC2(CC1)C(=O)NCN2Cc1ccc(Cl)cc1`, the “activity change, negative = inhibition” value is 12.2%.

Turning to `COCC(=O)NC[C@H]1O[C@@H](CO)[C@@H](O)[C@H]1N1CCN(c2ccc(F)cc2)CC1`, the “activity change, negative = inhibition” value is 5.93%.

In the case of `CC(=O)NC1(C)CCN(Cc2cnc(-c3ccc4c(ccn4C)c3)s2)CC1`, the “activity change, negative = inhibition” value was -6.52% [at 70.6 µM].

For the compound `O=C(Nc1ccc(Oc2ccccc2)cc1)O[C@@H]1CO[C@H]2[C@@H]1OC[C@@H]2NS(=O)(=O)c1cccs1`, the Potency was 12.6 µM (active).

In the case of `COc1ccc(C(=O)N2CCC3(CC2)OC(=O)N(CC2CC2)C3(C)c2cccnc2)cn1` (centres undefined), the “activity change, negative = inhibition” value was -5.47% [at 70.6 µM].

As to `COc1ccc(CN2CCN(c3noc(C(C)C)n3)CC2CCO)cc1C` (centres undefined), the “activity change, negative = inhibition” value was -1.23%.

As for `O=C(C1CCCC1)N1CCC2(CCCCO2)CC1`, the “activity change, negative = inhibition” value was 3.39%.

Regarding `O=C(c1nc2c(o1)CCN(Cc1ccccc1F)CC2)N1CCOCC1`, the “activity change, negative = inhibition” value was -0.8% [at 70.6 µM].

Consider `O=C(NCC1CC1)c1nc2c(o1)CCN(CCc1ccccc1)CC2`, for which the “activity change, negative = inhibition” value was -0.0689% [at 70.6 µM].

For `O=C1c2cnc(-c3ccc(Cl)cc3)nc2OCCN1Cc1ccccc1`, the Potency is 31.6 µM (active).

For `CCOc1ccccc1C(=O)N1CCC(c2n[nH]c(=O)n2-c2ccc(C)cc2)CC1`, the “activity change, negative = inhibition” value is -2.74%.

For `Cc1ccoc1C(=O)N1CCC(C2CCN(Cc3cccc(F)c3F)CC2)C1` (centres undefined), the “activity change, negative = inhibition” value is -16%.

In the case of `COc1ccc(C(=O)Nc2cccc(-c3nnc4n3CCCC4)c2)cc1`, the “activity change, negative = inhibition” value is 2.9%.

`COc1ccc(C)cc1NC(=O)Cn1nc2n(c1=O)CCCC2`: the “activity change, negative = inhibition” value was -1.49%.

For `COc1ccc(-c2noc(CC3CCN(C(=O)Cc4ccc(OC)c(OC)c4)CC3)n2)cc1`, the Potency was 2.82 µM (active).

For `COCC(=O)NC[C@H]1CCN(Cc2cn(C)c3ccccc23)C[C@H]1N(C)C`, the “activity change, negative = inhibition” value is 6.61%.

`COc1ccccc1C(=O)N1CCCC(n2cc(-c3nc(-c4ccccc4)no3)nn2)C1` (centres undefined): the Potency was 4.47 µM (active).

Take `CN(Cc1ccccc1)C(=O)C1(C)CCCc2cnc(Nc3cccnc3)nc21` (centres undefined): the “activity change, negative = inhibition” value was -21.7% [at 70.6 µM].

Consider `O=C(NCc1ccc(Cl)cc1)c1cccn2nccc12`, for which the “activity change, negative = inhibition” value was -5.27% [at 70.6 µM].

In the case of `COc1ccccc1C(=O)N1CCC2(CC1)CC(=O)c1ccccc1O2`, the “activity change, negative = inhibition” value is -21.6% [at 70.6 µM].

On to `Cc1nc(-c2ccncc2)ncc1C(C)Nc1ncnc(C)c1C` (centres undefined), for which the Potency is 10 µM (active).

In the case of `COc1ccccc1-c1onc(C)c1C(=O)NCCC(c1ccccc1)c1ccccc1`, the “activity change, negative = inhibition” value is -9.75%.

As to `Cc1cc(NC(=O)c2ccc3c(c2)OCCN(CCC(F)(F)F)C3)ccc1F`, the “activity change, negative = inhibition” value was -3.62% [at 70.6 µM].

Take `Cc1cc(N2CCCC(Cn3cc(Cc4ccccc4)nn3)C2)nc(N)n1` (centres undefined): the Potency was 7.94 µM (active).

As to `O=C(c1ccncc1)N1CCC(Oc2ccccc2)C1` (centres undefined), the “activity change, negative = inhibition” value is 0%.

Take `COc1ccccc1Nc1cnc2ccc(-c3ccc(OC)c(OC)c3)nn12`: the “activity change, negative = inhibition” value was -2.18% [at 70.6 µM].

As to `COc1ccc(OCC2(C)COc3ccc(C(=O)NC4CCOCC4)cc3N2)cc1` (centres undefined), the “activity change, negative = inhibition” value is -9.27% [at 70.6 µM].

In the case of `O=C(Nc1cccnc1)c1ccc2c(c1)OCCN(c1ccccc1)C2`, the “activity change, negative = inhibition” value is -21.2% [at 70.6 µM].

For `Cc1noc(C)c1-c1cnc2[nH]cc(CC(=O)N3CCOCC3)c2c1`, the Potency was 22.4 µM (active).

Take `COCCNC(=O)Cc1c[nH]c2ncc(-c3cccnc3OC)cc12`: the “activity change, negative = inhibition” value was -2.92% [at 70.6 µM].

On to `Cc1noc(C)c1-c1nccc2c(=O)cc(N3CCOCC3)oc12`, for which the “activity change, negative = inhibition” value was 2.24% [at 70.6 µM].

For `O=C(CCC[C@H]1NC[C@@H]2C[C@H]1CN(Cc1ccccc1)C2)NCC1CC1`, the “activity change, negative = inhibition” value was -1.01%.

As to `COc1ccc(-c2ncc3c(n2)OCCN(Cc2ccccc2)C3=O)cn1`, the “activity change, negative = inhibition” value was -12.4% [at 70.6 µM].

As to `CC(=O)N(C1CC1)C1CCOC2(CCN(C(=O)C3(c4ccccc4)CC3)CC2)C1` (centres undefined), the “activity change, negative = inhibition” value was 4.52%.

As for `O=C(NCCOc1ccccc1)c1nc2c(o1)CCN(CC1CCCCC1)CC2`, the “activity change, negative = inhibition” value is -2.91% [at 70.6 µM].

Turning to `CN(C)Cc1cn2c(=O)n(C)cc(-c3cccc(OCc4ccccc4)c3)c2n1`, the “activity change, negative = inhibition” value was -2.84% [at 70.6 µM].

As to `CCCCSc1nc(N)cc(N2CCCC(OCc3cccnc3)C2)n1` (centres undefined), the “activity change, negative = inhibition” value is -19.3%.

For the compound `CN(C)C(=O)C1CN(C(=O)Nc2ccc(F)cc2F)CC12CCOCC2` (centres undefined), the “activity change, negative = inhibition” value was -8.52%.

In the case of `COc1ccc(CN2CCc3nc(C(=O)N4CCOCC4)oc3CC2)cc1OC`, the “activity change, negative = inhibition” value is -5.72% [at 70.6 µM].

`Cc1nc(-c2cn(C3CCCN(C(=O)c4cc(F)ccc4F)C3)nn2)no1` (centres undefined): the “activity change, negative = inhibition” value was 0%.

In the case of `Cc1cccc(C(=O)N2CC(Oc3cccc(-c4nc(-c5ccccc5)no4)c3)C2)c1`, the “activity change, negative = inhibition” value was -1.57%.

For `CN(C)c1ccc2ncc(Nc3ccccc3F)n2n1`, the “activity change, negative = inhibition” value is -8.3% [at 70.6 µM].

(Values after PubChem BioAssay AID1347048 (National Center for Advancing Translational Sciences (NCATS), 2019).)
